SMILES strings stand for the structures. Entries with a potency or affinity are not part of this list. The source made the active and inactive calls. How the calls were made is not given here.

Test system in one test: not listed separately
Kind of test: A549 cell cytotoxicity, dose response, cytotoxicity control, plate reader, cherry-pick, antagonist series (AID 743412).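 Further: 0% = neutral control wells and -100% = positive control wells.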 The conditions noted are these: series mostly up to 26 µM; activity change, negative = cytotoxicity: at the top concentration.
For `Cc1ccc(S(=O)(=O)N2[C@@H](CO)CO[C@H]2CC(=O)OCc2ccccc2)cc1`, the “activity change, negative = cytotoxicity” value was 75.5% (inactive).

As for `COc1ccc(NC(=O)Nc2ccc3c(c2)CC(=O)N([C@@H](C)CO)C[C@@H](C)[C@H](CN(C)Cc2ccncc2)O3)cc1`, the “activity change, negative = cytotoxicity” value was -9.25% (inactive).

As for `Cc1ccc(S(=O)(=O)N2CCCc3nc(-c4ccc(F)cc4)ccc32)cc1`, the “activity change, negative = cytotoxicity” value is 0.112% [at 12 µM] (inactive).

Test system in the next test: not listed separately
The test is described as follows: HepG2 cell cytotoxicity, dose response, cytotoxicity control, plate reader, cherry-pick, antagonist series (AID 743416).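 Further: 0% = neutral control wells and -100% = positive control wells.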 As to conditions: series mostly up to 26 µM; activity change, negative = cytotoxicity: at the top concentration.
Turning to `CCOc1ccc(-c2cnc3ccccc3n2)cc1`, the “activity change, negative = cytotoxicity” value is 3.49% (inactive).

For `C[C@H]1CCCCO[C@@H](CN(C)C(=O)Nc2ccc(F)cc2)[C@@H](C)CN([C@@H](C)CO)C(=O)c2cc(NC(=O)C3CCCCC3)ccc2O1`, the “activity change, negative = cytotoxicity” value is 21% [at 23.5 µM] (inactive).

Consider `Nc1nccc(-c2cc(-c3ccc(Cl)cc3Cl)no2)n1`, for which the “activity change, negative = cytotoxicity” value was -15.6% (inactive).

Take `O=C(NCCc1ccc(Cl)cc1)c1ccc2c(c1)OCCO2`: the “activity change, negative = cytotoxicity” value was 0.76% (inactive).

`C[C@H](CO)N1C[C@H](C)[C@H](CN(C)S(=O)(=O)c2ccc(C(F)(F)F)cc2)OCc2ccccc2-c2c(n(C)c3ccccc23)C1=O`: the “activity change, negative = cytotoxicity” value was -43% (inactive).

As for `COc1ccc(-c2cc(-c3ccccc3)no2)cc1`, the “activity change, negative = cytotoxicity” value was -0.409% (inactive).

As to `O=C(Nc1ccc(N2CCOCC2)cc1)c1cnccn1`, the “activity change, negative = cytotoxicity” value was -1.59% (inactive).

For the compound `Cc1cccc(-c2ccc([C@H]3[C@@H](CO)N4CCCCN(C(=O)c5ccncc5)C[C@@H]34)cc2)c1`, the “activity change, negative = cytotoxicity” value is -1.09% (inactive).

For `COc1cc(SC)ccc1C(=O)Nc1nc(C)cs1`, the “activity change, negative = cytotoxicity” value is 5.63% (inactive).

Regarding `O=C(Nc1ccc(NC(=O)c2ccco2)nc1)c1ccco1`, the “activity change, negative = cytotoxicity” value was -11.6% (inactive).

Consider `CCOc1ccc(-n2cc(-c3ccccc3)c3c(N4CCOCC4)ncnc32)cc1`, for which the “activity change, negative = cytotoxicity” value was -0.305% (inactive).

For `COc1ccc(-n2ncc3c(N(C)C4CCCCC4)ncnc32)cc1`, the “activity change, negative = cytotoxicity” value was -5.47% (inactive).

For `COc1ccc(-c2cn3cc(C)ccc3n2)cc1F`, the “activity change, negative = cytotoxicity” value was -3.65% (inactive).

For `COCCOc1cc(NCc2ccccc2)c2ncn(C(C)C)c2c1`, the “activity change, negative = cytotoxicity” value is 11.2% (inactive).

Consider `N#C[C@@H]1[C@H](c2ccc(C#CC3CCCCC3)cc2)[C@@H](CO)N1S(=O)(=O)c1ccccc1`, for which the “activity change, negative = cytotoxicity” value is -152% [at 23.5 µM] (inactive).

As to `Cc1ccccc1C(=O)Nc1ccc2c(c1)OCCO2`, the “activity change, negative = cytotoxicity” value is -9.68% (inactive).

Take `CN(C(=O)COC(=O)c1nc(Cl)c(Cl)c(Cl)c1Cl)C1CCS(=O)(=O)C1` (stereo not drawn): the “activity change, negative = cytotoxicity” value was -1.9% (inactive).

Consider `CCCNC(=O)N1[C@H](C#N)[C@H](c2ccc(C#Cc3ccc(F)cc3)cc2)[C@H]1CO`, for which the “activity change, negative = cytotoxicity” value is -3.06% (inactive).

Regarding `CCCNC(=O)COC(=O)c1ccccc1C(=O)c1ccc(Cl)c([N+](=O)[O-])c1`, the “activity change, negative = cytotoxicity” value was -16.6% (inactive).

With `O=C(Nc1ccc(Cl)cc1)Nc1ccccc1C(=O)O`, the “activity change, negative = cytotoxicity” value was -9.12% (inactive).

Turning to `O=c1[nH]c(CSc2ccccn2)nc2c1oc1ccccc12`, the “activity change, negative = cytotoxicity” value is -1.81% (inactive).

Take `N#C[C@@H]1[C@H](c2ccc(C#CC3CCCCC3)cc2)[C@@H](CO)N1C(=O)c1cccc(F)c1`: the “activity change, negative = cytotoxicity” value was -11.4% [at 23.5 µM] (inactive).

In the case of `COc1ccc(S(=O)(=O)Nc2ccc3c(c2)C(=O)N([C@@H](C)CO)C[C@@H](C)[C@H](CN(C)C(=O)Nc2cccc4ccccc24)OCCCC[C@H](C)O3)cc1`, the “activity change, negative = cytotoxicity” value is 3.69% (inactive).

For `O=C(O)c1cccc(COc2ccc(CO)cc2Cl)c1`, the “activity change, negative = cytotoxicity” value was -0.748% (inactive).

`Cc1cnc(NC(=O)COc2ccccc2Cl)s1`: the “activity change, negative = cytotoxicity” value is -1.6% (inactive).

With `COc1cccc(NC(=O)Nc2cccc(C(=O)O)c2)c1`, the “activity change, negative = cytotoxicity” value is -0.858% (inactive).

In the case of `COCCn1c(C)cc(C(=O)CSc2nnc3ccccn23)c1C`, the “activity change, negative = cytotoxicity” value is 3.49% (inactive).

Turning to `CCc1cc(-c2ccc3c(c2)COc2c4ccccc4nn2-3)on1`, the “activity change, negative = cytotoxicity” value was -3.23% (inactive).

For the compound `CCOc1ccc(-c2ccc(SCC)nn2)cc1`, the “activity change, negative = cytotoxicity” value was 2.84% (inactive).

On to `COc1ccccc1N/C=C/c1onc(C)c1[N+](=O)[O-]`, for which the “activity change, negative = cytotoxicity” value is -3.14% (inactive).

For `Cc1ccc(C)c(S(=O)(=O)N(C(=O)c2ccncc2)c2ccc(OC(=O)c3ccncc3)cc2)c1`, the “activity change, negative = cytotoxicity” value was -5.33% (inactive).

On to `COc1ccc(Nc2ncc(F)c(N3CCOCC3)n2)cc1`, for which the “activity change, negative = cytotoxicity” value is -9.75% (inactive).

As for `CSc1nnc(NC(=O)c2ccc3c(c2)OCO3)s1`, the “activity change, negative = cytotoxicity” value was -8.43% (inactive).

With `COc1ccc(-n2cc(C(=O)c3ccccc3O)cn2)cc1`, the “activity change, negative = cytotoxicity” value was -1.9% (inactive).

As to `Clc1ccc(-c2cc(-c3ccccn3)on2)c(Cl)c1`, the “activity change, negative = cytotoxicity” value was -5.66% (inactive).

`C[C@H](CO)N1C[C@H](C)[C@H](CN(C)C(=O)Nc2cccc3ccccc23)OCCCC[C@H](C)Oc2ccc(NC(=O)c3ccccc3)cc2C1=O`: the “activity change, negative = cytotoxicity” value was -24.7% (inactive).

As for `CC1CCN(c2ccc(-c3cccs3)nn2)CC1`, the “activity change, negative = cytotoxicity” value was 92.2% (inactive).

The target of a further test is Melanocortin receptor 4 (Homo sapiens) (UniProt P32245). Kind of test: MC4R antagonists, dose response, counter-screen for LGR2 antagonist project, cell-based, plate reader, cherry pick (AID 743444). As to conditions: MC4R-expressing cells, antagonist mode; series mostly up to 35 µM; activity change, negative = inhibition: at the top concentration. Background: Counterscreens check selectivity or assay interference.
With `Cc1ccc(S(=O)(=O)N2[C@@H](CO)CO[C@H]2CC(=O)OCc2ccccc2)cc1`, the “activity change, negative = inhibition” value was 31.3% (inactive).

Turning to `COc1ccc(NC(=O)Nc2ccc3c(c2)CC(=O)N([C@@H](C)CO)C[C@@H](C)[C@H](CN(C)Cc2ccncc2)O3)cc1`, the “activity change, negative = inhibition” value is 2.76% (inactive).

With `Cc1ccc(S(=O)(=O)N2CCCc3nc(-c4ccc(F)cc4)ccc32)cc1`, the “activity change, negative = inhibition” value was 39.7% (inactive).

Source of the values: PubChem BioAssay.
